# Data published in ChEMBL document CHEMBL4513216, “Probing the Open Global Health Chemical Diversity Library for Multistage-Active Starting Points for Next-Generation Antimalarials” (ACS Infect Dis, 2020).
# About 2,100 (3.2%) of roughly 65,000 compounds showed an effect of 50% or more. The median lay at about -52%. The list comes from a sample in which strong results are over-represented; it also holds similar structures and randomly drawn compounds.
# Tested on: Plasmodium falciparum
# Assay: Screen against P. falciparum Asexual Blood Stage (ABS), at 5uM
# Format: functional, Dd2
# Settings: tested at 5 uM
row,SMILES,INHIBITION
1,c1ccc2c(NC3CCc4ncnn4C3)ncnc2c1 (stereo unspecified),-38%
2,COc1cccc(CNCc2c(C(C)C)nn(C)c2N(C)C)c1OC,33.3%
3,Cc1cccc(CNCC2(O)CCCN(CC3CCCCC3)C2=O)n1 (stereo unspecified),-3.18%
4,c1cncc(COCc2nnc3n2CCN(Cc2ccsc2)C3)c1,-113%
5,Cn1ncc2c1NC(=O)CC2c1ccccc1Br (stereo unspecified),-46.4%
6,CN(CC1(O)CCCN(Cc2cccc(F)c2F)C1=O)C1CCCCC1 (stereo unspecified),65%
7,Cc1nc(CN2CCCC(N(C)Cc3nccn3C)C2)no1 (stereo unspecified),-29.4%
8,CC1=C[C@@H](CN2CCN(C)CC2)[C@H](C(C)C)C[C@H]1Cc1nnc(C)o1,16.4%
9,COCCOc1ccccc1C(=O)N1CCCC(c2cc(C)[nH]n2)C1 (stereo unspecified),-15.2%
10,NCCC1CN(c2nc(-c3ccccc3)nc3c2CCNC3)CCO1 (stereo unspecified),66.1%
11,CN(Cc1ccccc1)S(=O)(=O)N1C[C@@H](C(=O)O)[C@H](C2CC2)C1,-76.5%
12,COc1ccc(OCCNCc2c(C)nn(C)c2N(C)C)cc1,-64.9%
13,CCO[C@H]1CC[C@H]2[C@H]1OCCN2C(=O)c1nn(C)c2ccccc12,-77.6%
14,COc1ccc(C(=O)N2Cc3cc(C)ccc3OCC2CN(C)C)cc1 (stereo unspecified),17.9%
15,Cc1nnc(NCc2cccnc2OCC(F)(F)F)c(C#N)c1C,-46.2%
16,c1ccc(OCC2CC2)c(CNC2CCc3ncnn3C2)c1 (stereo unspecified),51.2%
17,CO[C@H]1CN(C(C)C)C[C@@H]1NC(=O)c1cc(COc2ccccc2)[nH]n1,57.2%
18,CN(C)c1ncnc2c1CCN(CC1CCOCC1)CC2,-55.1%
19,CCc1ccc(C2CC(=O)Nc3c2c(=O)[nH]n3C(C)C)cc1 (stereo unspecified),-113%
20,Cc1ccc(C(=O)N2C[C@@H]3[C@@H](C2)OCC(=O)N3Cc2cccnc2)o1,-84.3%
21,CCCc1cncnc1N1CCC2(CCC(=O)N(C3CCCC3)C2)CC1,29.3%
22,O=C(NCC(=O)N1CCCC1)c1nn(-c2ccccc2F)cc1O,-120%

row,SMILES,INHIBITION
1,CCn1ccnc1CN1CCN(CC(=O)NC(C2CC2)C2CC2)CC1,61.4%
2,c1cncc(OC2CCN(CCn3cc4ccccc4n3)CC2)c1,-47.4%
3,COCCN(Cc1sccc1C)C(=O)C1CCN(C(C)C)CC1,57.7%
4,O=C1CCCCN1Cc1cccc(OC(F)F)c1,-103%
5,CCS(=O)(=O)CCNc1nc(C2CCCC2)nc2c1cnn2C,-115%
6,CO[C@@H]1CCN(Cc2nccs2)C[C@@H]1Cc1ccccc1,-9.75%
7,Cc1nn(C)c2cn(C(C)C(=O)NCc3cccc(F)c3)nc12 (stereo unspecified),-32%
8,O=C(O)c1ccccc1-c1ccc(CNC(=O)C2CCOCC2)cc1,-63.2%
9,COCc1cccc(CNCc2c(C(C)C)nn(C)c2N(C)C)c1,36.5%
10,CCN(Cc1ccccc1)C(=O)CCN1C[C@@H](C(=O)O)[C@H](C2CC2)C1,-49.1%
11,CC(C)(C)CC(=O)NCCn1nc(C2CCNC2)c2cccnc21 (stereo unspecified),-134%
12,CN1CCN(C(=O)c2occc2CN2C(=O)Cc3ccccc32)CC1,54.3%
13,COc1cc(C(=O)N2CC3(CCNCC3)c3cc(Cl)ccc32)ccn1,65.4%
14,CCOc1ccc(C(=O)N2CCCC2c2c(C)nn(C)c2Cl)cn1 (stereo unspecified),-37.6%
15,O=C(Cn1cccn1)Nc1ccc(N2CCOCC2)cc1,-6.33%
16,O=C(O)c1cn(CC2CCCN(c3nccc4occc34)C2)nn1 (stereo unspecified),-30.1%
17,CCc1csc(C2CCCN(C(=O)c3ncccn3)C2)n1 (stereo unspecified),-94%
18,O=C(NCCn1cccc1)C(c1ccccc1)N1CCCC1 (stereo unspecified),54.4%
19,O[C@H]1CC[C@@H](Cc2cc(-c3ccccn3)on2)O[C@@H]1CNCC1CC1,-70.3%
20,Cn1ccnc1CN1CCN(CCOc2cccc(C#N)c2)CC1,-53.6%
21,CN1CCCN(c2nc(C3CC3)ns2)CC1,-0.753%
22,Cc1cc(C2NC(=O)CN2Cc2ccc(Br)cc2)cc(C)c1O (stereo unspecified),-78.2%

row,SMILES,INHIBITION
1,O=C(C[C@@H]1COC[C@H]2CN(Cc3ccncc3)C[C@@H]12)N1CCOCC1,-108%
2,COc1ccc(C(=O)CCC(=O)NCc2c(C)noc2C)cc1F,-164%
3,CN1CCCC2(CCN(Cc3cncn3C3CCCCC3)C2)C1=O (stereo unspecified),-28.7%
4,Cc1cc(C)c(CNC(=O)NCC2CCCO2)c(=O)[nH]1 (stereo unspecified),-64.8%
5,CC(=O)N1[C@H](CN(C)C)C[C@@H]2CN(C(=O)c3ccsc3)CC[C@@H]21,-108%
6,CCOc1ccc(C2CCCN2C(=O)NCCn2ccnc2)cc1 (stereo unspecified),36.1%
7,CN(CCc1ncnn1C1Cc2ccccc2C1)C1CCS(=O)(=O)C1 (stereo unspecified),-63.2%
8,Cc1ccc(CN2CCOC3(COCCN(CCN(C)C)C3)C2)o1 (stereo unspecified),-69.1%
9,OCCN1CCC2(CCc3cc(-c4ccoc4)ccc32)CC1,61.2%
10,CC(NCC1(N(C)C)CCOCC1)c1ccc(SC(F)F)cc1 (stereo unspecified),52.35%
11,CCCC1(CNCc2ncc[nH]2)CCC1,26.4%
12,Cc1nc(CNC2CCN(Cc3ccccc3)C2)sc1C (stereo unspecified),7.17%
13,CCOC(=O)C1CCN(C(=O)CN2CCCC2c2ccsc2)CC1 (stereo unspecified),50.9%
14,O=C(CN1CCCC1Cn1cncn1)Nc1ccc(Cl)cn1 (stereo unspecified),-112%
15,COCCN1CCC2(CC1)CN(C(=O)c1ccco1)CCO2,-29.3%
16,CN(C)CCNC(=O)c1nc2c(s1)CCCN2C(=O)C1CC1,25.4%
17,COc1c(CNC2CCCOc3ccccc32)c(C)nn1C (stereo unspecified),-42.2%
18,Cc1cc2c(N)nc(=O)n(CC(=O)Nc3cccc(Cl)c3)c2s1,-44.3%
19,CC(=O)Nc1nc(C(=O)N2CCCC(n3nc(C)nc3C)C2)cs1 (stereo unspecified),-113%
20,C[C@@H](N)C(=O)N1CC2(CCNCC2)c2cc(Cl)ccc21,48.2%
21,COc1cccc(C(NCc2ccc(SC)cc2)c2nccn2C)c1 (stereo unspecified),65.5%
22,CN(C)C(=O)NC[C@@H]1OC[C@H]2CN(Cc3cccc(F)c3)CC[C@H]21,-66.7%

row,SMILES,INHIBITION
1,CCNC(=O)c1cn2cc(-c3ccccc3Cl)n(CC3CC3)c(=O)c2n1,43.7%
2,COc1ccc(-n2cccn2)c(CN2CCC3(CCNCC3)C2)c1,31.9%
3,Cc1ccc(CN2CCCC3(CCCN3S(C)(=O)=O)C2)s1 (stereo unspecified),-71.7%
4,CN1CCN(C[C@H]2CC[C@@H](Cc3ccc4c(c3)OCO4)O2)CC1,-28.1%
5,Cc1cc2n(n1)CC(CNC1CCN(Cc3ccccn3)CC1)CN2 (stereo unspecified),-50.7%
6,NC(=O)c1cc(C2CCCN(CCc3ccc4c(c3)CCO4)C2)n[nH]1 (stereo unspecified),-88.6%
7,CNc1ncc(CN(C)C(=O)CCc2[nH]nc3c2CCCC3)cn1,-74.2%
8,CN1CCCc2cc(-c3cncn3CC(=O)NC(C)(C)C)ccc21,-38.6%
9,Cc1cc2n(n1)CC(CNC1CCN(c3ccccn3)CC1)CN2 (stereo unspecified),-45.8%
10,Cn1cccc1C(=O)N1CCO[C@H]2[C@H](OCc3cccnc3)CC[C@@H]21,-57.2%
11,CCc1[nH]c2c(CNC(=O)C3CCN(C)C3)cc(C)cc2c1C (stereo unspecified),-5.66%
12,O=C(C1CC1)N1CC[C@H](c2nc3ccccc3o2)C1,50.1%
13,c1cnn(CCCO[C@@H]2CC[C@H]3[C@H]2OCCN3CC2CC2)c1,-65.8%
14,COc1cc(CNc2cc(-c3nncn3C)ccn2)cc(OC)c1OC,-52.4%
15,c1ncn(CC2CCCN2Cc2cn3ccsc3n2)n1 (stereo unspecified),-64.9%
16,COCCC(=O)NC1CCN(CC2(c3cccc(F)c3)CCCC2)CC1,69.1%
17,CCNC(=O)CCC(=O)NC(Cc1ccccc1)c1sccc1C (stereo unspecified),-32.2%
18,Cc1csc2c(N3CCC(NCCc4ccnn4C)CC3)ncnc12,-18.8%
19,Cn1ccnc1CN1CCC2(COCCN(Cc3ccsc3)C2)C1 (stereo unspecified),52%
20,CC(c1ccncn1)N(C)Cc1cc2cc3c(cc2[nH]c1=O)OCO3 (stereo unspecified),-84.5%
21,c1cnc2c(c1)cc(C1CCOCC1)n2CCN1CCOCC1,-7.49%
22,Cc1cnn(CCNCCCOc2ccc(C#N)cc2)c1,65.9%

row,SMILES,INHIBITION
1,CC(NC(=O)Cn1cc(-c2ccccc2)cn1)C1CC1 (stereo unspecified),-158%
2,COc1ccccc1CNC(Cc1cccs1)c1nc(C)c(C)s1 (stereo unspecified),59.8%
3,Cc1cc(CN(C)c2nc(-c3ccccn3)nc3c2CCNCC3)n[nH]1,69.2%
4,CN1CCOC(CNCCOc2ccc(C#N)cc2)C1 (stereo unspecified),-41.7%
5,Cc1nn(C)c(C)c1-c1ccnc(N(C)Cc2nc(C(C)C)no2)n1,66.3%
6,N#Cc1ccc(C2CC(=O)Nc3c2cnn3C2CCCC2)cc1 (stereo unspecified),53.3%
7,O=C(Nc1cccc(N2CCOCC2)c1)N[C@H](CO)c1ccccc1,-104%
8,CCOCCN1CCN(Cc2cccc(C(=O)N(C)C)c2)CC1,-117%
9,Cc1ccc(NC2CCN(C(=O)Cn3nc(C)cc3C)CC2)nn1,-1.51%
10,CCOc1ccc(NC(C)=O)cc1S(=O)(=O)Nc1cc(C)on1,-90.8%
11,Cc1nc(C)n(CC2CCCN2Cc2nnc(-c3ccco3)o2)n1 (stereo unspecified),-53.7%
12,Cc1cc(C)n(C2CN(Cc3ccccn3)C2)n1,-90.2%
13,Cc1cnn(CCNCCCOc2ccc3c(c2)OCO3)c1,50.6%
14,Cc1ncsc1CN1C[C@H](NC(=O)C2CCOCC2)[C@@H](C(C)C)C1,-21.1%
15,Cn1nc(C(=O)N2CCSCC2)cc1NC(=O)c1ccco1,-104%
16,COc1ccccc1CN1CCCC2(Cc3ccccc3CNC2=O)C1 (stereo unspecified),54.5%
17,O=C(Nc1ccc(F)cc1)N1C[C@@H]2CC[C@H]1CN(Cc1cccnc1)C2,-74.3%
18,CCOCCNc1nc(C2CCCC2)nc2c1cnn2C,-129%
